Bioassay records deposited in PubChem BioAssay by National Center for Advancing Translational Sciences (NCATS).
In the library only some 1.1% were active in any assay of this set; here they are far more common.
TrxR1 inh = blocks rat thioredoxin reductase 1. O89049. recombinant rTrxR1, NADPH fluorescence consumption, selenite substrate. Potency, µM (titrated, usually from 114 µM), actives largely listed as inhibitors. hit rate 1% among 390,000; note: nearly all actives have a fitted effect of over 65% in size
Target sequence (O89049 whole entry, looked up): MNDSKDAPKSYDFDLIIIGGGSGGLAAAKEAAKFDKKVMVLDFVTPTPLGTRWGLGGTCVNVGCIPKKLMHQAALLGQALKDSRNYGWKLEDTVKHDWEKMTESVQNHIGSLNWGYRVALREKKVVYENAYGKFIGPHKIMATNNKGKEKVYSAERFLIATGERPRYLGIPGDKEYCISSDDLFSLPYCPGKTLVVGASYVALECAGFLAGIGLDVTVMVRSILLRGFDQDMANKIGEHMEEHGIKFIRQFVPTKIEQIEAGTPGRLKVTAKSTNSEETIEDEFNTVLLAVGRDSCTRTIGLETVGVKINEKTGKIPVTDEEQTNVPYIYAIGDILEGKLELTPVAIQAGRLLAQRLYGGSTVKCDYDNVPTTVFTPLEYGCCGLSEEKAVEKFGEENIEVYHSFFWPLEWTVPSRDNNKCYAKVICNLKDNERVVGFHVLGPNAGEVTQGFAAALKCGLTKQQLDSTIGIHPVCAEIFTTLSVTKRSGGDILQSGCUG
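Rat TrxR1 (90 nM in the dispensed reagent) was pre-reduced with 400 uM NADPH for 5 min at room temperature, then incubated with compound for 15 min. After 400 uM selenite was added, NADPH fluorescence (Ex 340/Em 450 nm) was followed for 8 min.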
GALK inhibitor = inhibitors of human galactokinase | P51570 | AID 1868 | Potency, µM (series often up to 57.5 µM), most hits filed as inhibitors | hit rate 0.007% among 270,000 | Purified GALK, Kinase-Glo residual ATP luminescence
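Galactose (100 uM) and ATP (35 uM) were turned over by 5 nM GALK for 1 h at RT. Kinase-Glo Plus then converted the remaining ATP into a luminescent signal.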
PI4K2A block = inhibitors of human PI4K2A. purified PI4K2A, ADP-Glo luminescence, 1 h; active compounds read low. activity change, negative = inhibition, % at 76.9 µM. hit rate 0.13% among 420,000; in the data active = activity change below about -50%; inconclusive = mostly about -30% to -49%
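PI4K2A activity was measured by ADP-Glo luminescence: enzyme (4 ug/mL stock) and phosphatidylinositol (1.2 mM stock) in Tris pH 7.5/MgCl2/EGTA/Triton X-100 buffer were reacted with ATP (300 microM stock) for one hour at ambient temperature.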
TrxR1 substrate = is turned over as a substrate by rat TrxR1; purified TrxR1 substrate turnover, NADPH consumption readout; O89049; hit rate 0.01% among 390,000; Potency, µM (doses to about 114 µM); AID 588456; note: nearly all actives have a fitted effect of over 50% in size
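Rat TrxR1, dispensed at 90 nM, was prereduced with 400 uM NADPH (final) for 5 min at ~22 deg C, then incubated with compound 15 min before 400 uM selenite. A first-read NADPH fluorescence drop versus no-compound background flagged substrates.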
Large screens that a line does not name were inactive. Unless noted, calls come from the whole dose curve; as a rule, active = well fitted curve in the direction sought with a large enough effect; inconclusive = small, poorly fitted or top-dose-only effect, or another doubt; inactive = no such curve, though single readings can be large; an effect the other way counts as inactive or inconclusive.

CC(C)(C)C1CCc2c(sc3nc(-c4cc5cc(Cl)ccc5oc4=O)[nH]c(=O)c23)C1 (stereo not given)	none (no result: GALK inhibitor)
COc1ccc(S(=O)(=O)N2c3ccc(Cl)cc3[C@@](O)(c3ccccc3Cl)[C@H]2C(=O)N2CCC[C@@H]2C(N)=O)cc1OC	none (no result: TrxR1 inh, GALK inhibitor, TrxR1 substrate)
Nc1nc(-c2ccco2)c(-c2ccco2)s1	TrxR1 inh 50.1µM
COC(=O)CSC1=C(C#N)C(c2ccc3c(c2)OCO3)C2=C(CCCC2=O)N1 (stereo not given)	none
Nn1cnnc1N/N=C/c1ccc(F)cc1	PI4K2A block inconclusive
CC(C)c1cc2c(c(O)c1O)[C@@]13CCCC(C)(C)C1CC2OC3=O (stereo not given in full)	TrxR1 inh 16µM (no result: GALK inhibitor)
O=C1/C(=C/C=C/c2ccccc2)Oc2c1ccc(O)c2CN1CCN(CCO)CC1	TrxR1 inh inconclusive
O=C(/C=C/c1ccco1)NCc1ccco1	TrxR1 inh 71µM
CCCCn1c(=O)[nH]c(=O)c2c1nc(Cn1ncc(Cl)c(Cl)c1=O)n2CCC	TrxR1 inh 50µM
CC(=O)NC(Nc1c(C)n(C)n(-c2ccccc2)c1=O)C(Cl)(Cl)Cl (stereo not given)	TrxR1 inh 56µM
OCCOCCN1CCN(C2=Nc3ccccc3Sc3ccccc32)CC1	none
CC(C)=C(NC(=O)c1ccccc1)C(=O)N1CCOCC1	none
COc1cc(C)c(Cl)cc1S(=O)(=O)NCc1ccco1	none
O=C(CCl)N(CCCNC(=O)C(F)(F)F)c1ccc([N+](=O)[O-])cc1	TrxR1 inh inconclusive
CCOC(=O)C1CN(S(=O)(=O)c2ccc(C)cc2)c2ccccc2O1 (stereo not given)	TrxR1 inh 3.16µM
CCCOc1ccc(N2C(=O)CC(N(O)c3ccccc3)C2=O)cc1 (stereo not given)	TrxR1 inh 7.94µM
Nn1cnnc1N/N=C/c1ccc(Cl)c([N+](=O)[O-])c1	PI4K2A block -52
CC(=O)C(Sc1nc(N(C)C)nc(N(C)C)n1)C(=O)Nc1ccccc1 (stereo not given)	none
CCc1nc2ccc(C(=O)NCCc3ccco3)cc2nc1CC	none
CCCOc1ccc(N2C(=O)CC(SCC(N)C(=O)OCC)C2=O)cc1 (stereo not given)	none
COc1ccccc1N(O)C1CC(=O)N(c2ccc(F)cc2)C1=O (stereo not given)	TrxR1 inh 0.891µM, PI4K2A block inconclusive
OCC[N+]1(CCc2ccccc2)CCOCC1	none (no result: GALK inhibitor, PI4K2A block)
COc1ccc(/C=N/NC(=O)CNC(=O)/C=C/c2ccco2)cc1OC	TrxR1 inh 32µM
O=C(NCCCc1ccccc1)c1cccc(Br)c1	none (no result: GALK inhibitor)
COc1cccc(Oc2c(C)oc3c(CN4CCCCC4)c(O)ccc3c2=O)c1	TrxR1 inh 45µM
Cc1oc(-c2ccccc2)nc1CCC(=O)c1ccc(CC2SC(=O)NC2=O)cc1 (stereo not given)	none (no result: TrxR1 inh, GALK inhibitor, TrxR1 substrate)
CCCCn1c(=O)[nH]c(=O)c2c1nc(CN1C(=O)c3ccccc3S1(=O)=O)n2CCC	none
COc1ccc2nc(NC(=O)c3nc(S(=O)(=O)Cc4cccc(C)c4)ncc3Cl)sc2c1	PI4K2A block inconclusive (no result: GALK inhibitor)
CCOc1ccc(C(c2c(O)cc(C)n(CCOC)c2=O)N2CCN(c3ccccc3)CC2)cc1 (stereo not given)	TrxR1 inh 11.2µM (no result: GALK inhibitor)
Oc1ccc2ccccc2c1CNc1cnc2ccccc2c1	TrxR1 inh 11.2µM
O=C(COc1ccccc1C(=O)Nc1ccccc1)Nc1ccc2ccccc2c1	none (no result: GALK inhibitor, PI4K2A block)
O=[N+]([O-])c1c(NCCCO)cc(Sc2nc3ccccc3s2)c2nonc12	TrxR1 inh 0.631µM, PI4K2A block inconclusive
CN(Cc1cnccn1)C(=O)C1CCC(=O)N(CCc2ccccc2)C1 (stereo not given)	none
COC(=O)C[C@H]1c2cc(F)ccc2S(=O)(=O)N1Cc1ccccc1	PI4K2A block -59.8 (no result: GALK inhibitor)
O=C(Nc1ccc2nc(-c3ccco3)[nH]c2c1)c1cccs1	TrxR1 inh 71µM
O=C1C=CC(=O)N1Cc1ccccc1	TrxR1 inh 0.4µM (no result: GALK inhibitor)
O=C(Nc1ccc(C(=O)OCc2cc(=O)n3c4c(sc3n2)CCCC4)cc1)c1ccc(Cl)cc1	none (no result: GALK inhibitor)
Cc1cc(C)nc(CCNC(=O)C2CCC(=O)N(Cc3ccccc3F)C2)n1 (stereo not given)	none
Cc1ccc(NC(=S)c2nc3ccccc3s2)cc1	PI4K2A block -82
CNc1ccc(Br)cc(C(=O)/C=C/c2cccc(Cl)c2Cl)c1=O	TrxR1 inh 11.2µM
CCOC(=O)N1C(=O)[C@](c2ccc(Cl)cc2)(C(C)C)N1C(=O)OCC	TrxR1 inh 45µM (no result: GALK inhibitor)
CN(CC(=O)Nc1ccc(F)cc1)C(=O)Cn1cnc2ccc([N+](=O)[O-])cc2c1=O	none (no result: GALK inhibitor)
CN(C)c1cc(Cl)c2nonc2c1N	GALK inhibitor inconclusive, PI4K2A block -57
Nc1ccc(C(=O)OCC(O)CO)cc1 (stereo not given)	none (no result: TrxR1 inh, GALK inhibitor, TrxR1 substrate)
COc1ccc2nc(-c3ccco3)c(-c3ccco3)nc2c1	TrxR1 inh 8.91µM
CCN(CC)S(=O)(=O)c1ccc(NC(=O)[C@H](CCSC)N2Cc3ccccc3C2=O)cc1	none (no result: GALK inhibitor)
